Only some compounds are listed: those with a hit (about 2.8% of all), similar ones and a draw of the others.
SNCA expr inhib = reduces expression of the alpha-synuclein gene | HEK-293 SNCA-luciferase knock-in, luminescence, 24 h | Potency, µM (doses to about 57.2 µM), for the others: at the highest dose activity change, negative = inhibition, most hits filed as inhibitors | AID 1671194 | actives 0.17% (n = 140,000);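 note: potency is the fitted concentration of half-maximal effect; plate controls were DMSO cells for no effect and cell-free wells for full effect; nearly all actives have a fitted effect of over 45% in size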
HEK293 viab = counter-screen for SNCA expression inhibitors: cell viability | HEK-293-SNCA-luc viability, GF-AFC fluorescence, 24 h | Potency, µM (titrated, usually from 57.1 µM), without a hit: at the top dose activity change, negative = cytotoxicity, hits mostly cytotoxic | actives 0.12% (n = 150,000) | AID 1671193;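 note: potency is the fitted concentration of half-maximal effect; 0% = DMSO-treated cells and -100% = medium-only wells without cells; nearly all actives have a fitted effect of over 30% in size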
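Cytotoxicity counterscreen: after 24 h compound treatment of genome-edited SNCA-luciferase HEK-293 cells, live-cell protease substrate GF-AFC read by fluorescence after 30 min; activity scaled between DMSO (0%) and medium-only (-100%), curves Hill-fitted.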
KDM5B inh = blocks human KDM5B histone demethylase activity. Q9UGL1. KDM5B demethylase, FDH-coupled NADH fluorescence (FDH is formaldehyde dehydrogenase). Potency, µM (top dose mostly 57.7 µM), actives largely listed as inhibitors. actives 2.6% (n = 220,000); note: potency is the fitted concentration of half-maximal effect; 0% is about no effect; nearly all actives have a fitted effect of over 70% in size
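qHTS format, multiple compound concentrations. Buffer 50 mM HEPES pH 7.5/0.01% Tween-20; 200 nM KDM5BΔAP final; 10 min compound preincubation; substrate-mix levels 12.5 µM peptide, 25 µM α-KG, 0.25 mM NAD⁺; 30 min RT; ΔRFU.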
IP6K1 inhibitor = blocks human inositol hexakisphosphate kinase 1 | IP6K1 kinase, ADP-Glo luminescence, 2 h; active compounds read low | activity change, % (series mostly up to about 58 µM) | actives 0.81% (n = 140,000) | Q92551; in the data active = activity change below about -25%; note: % is set by controls: 0 for no effect and ±100 for the full control effect
Target sequence (Q92551 whole entry, looked up): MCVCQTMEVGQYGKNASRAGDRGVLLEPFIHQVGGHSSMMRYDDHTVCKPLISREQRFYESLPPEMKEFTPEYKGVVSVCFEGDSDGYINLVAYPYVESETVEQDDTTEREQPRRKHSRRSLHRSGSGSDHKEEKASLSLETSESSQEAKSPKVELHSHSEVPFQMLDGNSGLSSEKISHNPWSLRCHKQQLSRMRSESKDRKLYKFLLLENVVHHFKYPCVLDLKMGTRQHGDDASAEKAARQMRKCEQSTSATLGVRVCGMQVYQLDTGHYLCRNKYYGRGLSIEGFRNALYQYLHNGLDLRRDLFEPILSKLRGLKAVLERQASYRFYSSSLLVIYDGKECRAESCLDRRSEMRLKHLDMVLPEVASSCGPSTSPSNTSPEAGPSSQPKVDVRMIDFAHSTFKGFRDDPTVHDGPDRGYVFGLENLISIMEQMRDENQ
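ADP-Glo luminescence measures ADP made by human IP6K1 during a 2 h RT reaction with ATP/IP6 (mix at 1.3 mM/130 uM); top library doses 57.5 and 19.1 uM final.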
An asterisk follows results filed as active; i = inactive; ? = inconclusive; . = not tested or not shown; ! = not active in a repeat; [ ] = remark or other dose. Unless noted, calls come from the whole dose curve; as a rule, active = well fitted curve in the direction sought with a large enough effect; inconclusive = small, poorly fitted or top-dose-only effect, or another doubt; inactive = no such curve, though single readings can be large; an effect the other way counts as inactive or inconclusive.

SMILES	SNCA expr inhib	HEK293 viab	KDM5B inh	IP6K1 inhibitor
COCCCNC(=O)N[C@@H]1CN(c2ncccn2)C[C@H]1CN(C)C	-26%	-2%	32µM*	26
COc1ccc(/C=C/c2ccc3c(c2)C(=O)N2C[C@@H](NC(=O)CC(C)(C)CC(=O)O)C[C@H]2C(=O)N3)cc1	-17%	-1%	22µM*	-4
Cc1ccc(Cn2cc(-c3ccncc3)cc2C(=O)N(C)Cc2ccccc2)cc1	-26%	?	22µM*	-6
CCOC(=O)N1CCC(NC(=O)c2ccc(OC3CCN(C(=O)C4CC4)CC3)cc2)CC1	146%	1%	i	-1
Cc1ccc(C(=O)N[C@H]2CO[C@H]3[C@@H]2OC[C@@H]3Nc2nccc(-c3cccs3)n2)cc1	1%[87.6 µM]	-1%[87.6 µM]	?	-7
COC(=O)[C@@H]1CCCN1c1ccc(-c2nc(-c3ccccc3F)no2)cn1	11µM*	-12%	25µM*	3
COc1ccccc1-c1cc2c(ccn2C)c(C(=O)NCCc2ccccn2)n1	58%[87.6 µM]	-10%[87.6 µM]	35µM*	-6
O=c1oc2ccccc2c(NCc2ccccc2)c1NS(=O)(=O)c1ccccc1F	.	.	i	.
COCCN1Cc2ccc(NCc3ccccc3)nc2C(C)(C(=O)NCc2ccccc2)C1 (stereo unspecified)	-21%	8%	28µM*	7
O=C(Nc1cccnc1)[C@@H]1C[C@@H](c2ccc(F)cc2)N(CCOc2ccccc2)C1	-28%[87.6 µM]	?	i	-2
Cc1ccc(NC(=O)CCNc2cnc3cnccn23)cc1F	-29%	2%	22µM*	26
CC(C)c1noc([C@@H]2C[C@@H](O)CN2Cc2cc3ccccc3o2)n1	6%[87.6 µM]	2%[87.6 µM]	40µM*	6
O=C1c2cnc(-c3ccc(Oc4ccccc4)cc3)nc2OCCN1CC1CC1	?	?	35µM*	2
COc1cc(F)ccc1-c1cc(C(=O)NCc2c(C)cc(C)[nH]c2=O)c2c(c1)ncn2C	?	-16%[87.6 µM]	?	-1
COc1ccc2c(c1)CCN=C2C[C@H]1CN(C(=O)c2cccnc2)CC[C@H]1CC(=O)O	32%[87.6 µM]	10%[87.6 µM]	32µM*	7
N#Cc1cccc(-c2cn3c(n2)N(C(=O)CC2CCCC2)CCC3)c1	59%	6%	20µM*	15
COc1ccccc1-c1nc(C(=O)NC2CC2)n2ccncc12	14%[87.6 µM]	6%[87.6 µM]	35µM*	4
Cn1c(Sc2ncnc3scc(-c4ccccc4)c23)nnc1C(F)(F)F	.	.	i	.
CN1Cc2cccn2CC1CNC(=O)Cc1ccccc1 (stereo unspecified)	-18%	3%	18µM*	-8
Cc1ccc(-c2cc(C(=O)OCC(=O)N3CCOCC3)c3ccccc3n2)cc1	.	.	i	.
Cc1cccc2nnc(N3CCCN(C(=O)c4ccccc4Cl)CC3)n12	8%	-1%	22µM*	17
CC(C)C(=O)N1Cc2ccccc2CC2(CCCCN2Cc2ccccn2)C1 (stereo unspecified)	-12%	-3%	?	-5
O=C(Nc1nnc(C2CC2)s1)C1CC(=O)N(c2n[nH]c3cccc(F)c23)C1 (stereo unspecified)	-14%	1%	i	5
O=C1NCC(=O)N2CCN(Cc3ccccc3-c3ccccc3)CC12 (stereo unspecified)	36%	?	?	0
CC(C)CNc1ccc2c(n1)C(C)(C(=O)NC1CC1)CN(Cc1ccccc1)C2 (stereo unspecified)	?	?	i	11
SMILES	SNCA expr inhib	HEK293 viab	KDM5B inh	IP6K1 inhibitor
CCc1ccc([S+](=O)([O-])c2nnn3c2nc(NCc2ccncc2)c2ccccc23)cc1	17%	-27%	50µM*	22
O=C(Nc1ccc(Cl)cc1)c1nc2c(o1)CCN(Cc1ccc(F)cc1F)CC2	?	?	28µM*	11
COc1ccc(Nc2ccc3c(n2)CN(Cc2ccccc2C)C(=O)CO3)cc1	-12%[87.6 µM]	?	35µM*	-12
c1ccc(-c2noc(-c3cncnc3NCCc3cccs3)n2)cc1	6%	6%	28µM*	-7
O=C(c1nc(-c2cc(Cl)cc(Cl)c2)c2ccccn12)N1CCN(c2ncccn2)CC1	13%	12%	i	7
COc1nc2ccccc2nc1CCC(=O)N[C@H]1COC[C@H]1Cc1cc(C)no1	7%	-4%	28µM*	-2
COCCN1CCOC[C@H]2CCN(C(=O)CCC3CCCC3)C[C@H]21	63%	0%	i	4
CCc1noc(-c2ccn3c(CNC(=O)c4ccoc4)nnc3c2)n1	4%	4%	28µM*	-1
Cc1ccc(C(=O)N2CCN(c3nnc4cccc(C)n34)CC2)cc1C	5%	-4%	25µM*	18
Cc1c(-c2ccccc2F)[nH]c2ccc(CNC(=O)CCN3CCCC3=O)cc12	27%	11%	28µM*	15
COc1ccc(-n2ncc(-c3c(-c4ccccc4)ncn3CCCO)c2C)cc1	4%	8%	i	11
COCCNc1ncccc1-c1noc([C@@H]2CCCN2C2CCN(C(C)=O)CC2)n1	15%[87.6 µM]	5%[87.6 µM]	35µM*	3
O=C(O)CCC(=O)N[C@H]1CCN2C(=O)c3cc(-c4cccc(C(F)(F)F)c4)ccc3NC(=O)[C@H]12	-8%	5%	i	-4
CN1[C@@H](CCC(=O)N2CCOCC2)CNC(=O)[C@@H]2[C@H]1CCN2CC(C)(C)C	-24%[87.6 µM]	-2%[87.6 µM]	i	-3
O=C(c1cc(-c2ccccc2F)cc2c1OCCN2Cc1cccnc1)N1CCC1	-2%[87.6 µM]	-15%[87.6 µM]	?	-4
COc1ccc(CN2CCOc3nc(-c4cc5ccccc5o4)ncc3C2=O)cc1	-1%[87.6 µM]	-9%[87.6 µM]	32µM*	-1
COc1ccccc1C(=O)NCCn1ccn2nc(-c3ccc(C)c(C)c3)cc2c1=O	-9%	1%	28µM*	-14
O=C(Cn1ccn2nc(-c3ccccc3)c(CO)c2c1=O)Nc1cccc(F)c1	9%	4%	18µM*	9
N#Cc1cccc(-c2ccnc(N[C@H]3CO[C@H]4[C@@H]3OC[C@@H]4NC(=O)N3CCOCC3)n2)c1	-17%	8%	32µM*	-6
CCOC(=O)N1CCC(N[C@@H]2CC[C@@H]2NC(=O)c2cnc3cccnn23)CC1	-16%	2%	32µM*	22
COc1ccc(-c2ccc3nnc(CNC(=O)c4cc(F)ccc4F)n3n2)cc1	3%	4%	28µM*	15
O=c1ncn(Cc2ccccc2)c2ccc(-c3ccccc3)nc12	46%[87.6 µM]	-5%[87.6 µM]	35µM*	3
COc1ccc(CN2CCc3nc(C(=O)Nc4ccc(Cl)cc4)oc3CC2)cn1	6%[87.6 µM]	-19%[87.6 µM]	?	-3
CCCc1noc(-c2cccn3c(CNC(=O)c4ccc(F)cc4)nnc23)n1	19%	-13%	14µM*	17
COc1ccc(Br)cc1CNC(=O)CCc1ccc2nc(NC(=O)C(C)C)sc2c1	.	.	i	.
Oc1ccc(-c2nc(-c3ccc(F)cc3)c(-c3ccncc3)[nH]2)cc1	1.4µM*!	?	.	.
O=C(NCCCNc1ccccc1)NCc1cccnc1	.	.	i	.
Oc1ccccc1-c1cc(C2=CCOCC2)c2cncn2c1	2%[87.6 µM]	2%[87.6 µM]	32µM*	-13
CN1Cc2c(cc(N3CCOCC3)nc2-c2cnn(C)c2)C1=O	97%[87.6 µM]	9%[87.6 µM]	40µM*	15
